Only some compounds are listed: those with a hit (about 4.1% of all), similar ones and a draw of the others.
USP2a inhib: USP2a (human) protease inhibition. Potency, µM (doses to about 38.3 µM), without a hit: top-dose activity change, negative = inhibition, most hits filed as inhibitors. USP2a enzymatic assay, qHTS inhibition. 0.1% of 60,000 active. O75604; also: nearly all actives have a fitted effect of over 60% in size
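Coupled readout: USP2-cleaved Ub-PLA2 (20nM final) turns over NBD C6-HPC (20uM final), Ex 460nm/Em 535nm after 2.5 h, time-zero read flagging artifacts. Enzyme (20nM final, pH 8.0 Tris) given 30 min RT with compound first; NEM defines full inhibition.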
Ub-GFP proteasome: proteasome inhibitors stabilizing ubiquitin-GFP reporter; Ubiquitin-GFP reporter cells, proteasome inhibition, GFP fluorescence; response scale: untreated = 0%, 10 µM MG-132 = 100%; Potency, µM (highest dose often 45.9 µM), for inactives: at the top dose activation (GFP accumulation), actives largely listed as activators; 67,000 tested, under 10 active; AID 526; active = well fitted activation curve with a large enough effect, not every such curve was filed as active; inconclusive = small, poorly fitted or top-dose-only effect, or another doubt; inactive = no such curve, though single readings can be large or run the other way
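Proteasome blockade was scored as a rise in GFP-expressing U2OS cells carrying a ubiquitin(G76V)-GFP construct, imaged after 4 hr compound treatment at 37 °C across a 46 uM–2.9 nM series.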
GBA activity: modulators of human glucocerebrosidase | Potency, µM | P04062 | AID 360 | 1.1% of 48,000 active | purified enzyme, resorufin glucoside fluorescence (screen aimed at inhibitors), 20 min; in the data active = potency below about 15 µM; inconclusive = mostly about 16 µM to 33 µM;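 also: the screen sought inhibitors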
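Normal human glucocerebrosidase (0.2 nM final) was assayed with resorufin β-D-glucopyranoside (30 uM final) in 50mM citric acid/KH2PO4, 10mM sodium taurocholate, 0.01% tween-20, pH 5.9. Compounds were titrated; fluorescence (Ex 548, Em 600) read after 20 min at RT.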
Bst PK mod: alters activity of Bacillus stearothermophilus pyruvate kinase; Potency, µM; purified pyruvate kinase, luminescence ATP production; ribose 5-phosphate activator present at AC10; AID 361; 1.2% of 51,000 active; in the data active = potency below about 11 µM; inconclusive = mostly about 12 µM to 25 µM;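 the screen sought inhibitors and activators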;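 also: scaled between full activation by ribose 5 phosphate and full inhibition by luteolin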
TSHR ag: TSH receptor (human) agonism; P16473; HEK293-CNG-TSHR cells (CNG channel as cAMP sensor), membrane potential dye, cAMP; Potency, µM (titrated, usually from 57.1 µM), inactives show top-dose activation, most hits filed as activators; 0.48% of 73,000 active; AID 926; active = well fitted activation curve with a large enough effect in the main read-out, with a control signal flat, not every such curve was filed as active; inconclusive = small, poorly fitted or top-dose-only effect, or a change in a side signal; inactive = no such curve, though single readings can be large or run the other way; % of control where 0% means no effect;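 also: the control signal comes from parental cells without the receptor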
Target sequence (P16473 whole entry, looked up): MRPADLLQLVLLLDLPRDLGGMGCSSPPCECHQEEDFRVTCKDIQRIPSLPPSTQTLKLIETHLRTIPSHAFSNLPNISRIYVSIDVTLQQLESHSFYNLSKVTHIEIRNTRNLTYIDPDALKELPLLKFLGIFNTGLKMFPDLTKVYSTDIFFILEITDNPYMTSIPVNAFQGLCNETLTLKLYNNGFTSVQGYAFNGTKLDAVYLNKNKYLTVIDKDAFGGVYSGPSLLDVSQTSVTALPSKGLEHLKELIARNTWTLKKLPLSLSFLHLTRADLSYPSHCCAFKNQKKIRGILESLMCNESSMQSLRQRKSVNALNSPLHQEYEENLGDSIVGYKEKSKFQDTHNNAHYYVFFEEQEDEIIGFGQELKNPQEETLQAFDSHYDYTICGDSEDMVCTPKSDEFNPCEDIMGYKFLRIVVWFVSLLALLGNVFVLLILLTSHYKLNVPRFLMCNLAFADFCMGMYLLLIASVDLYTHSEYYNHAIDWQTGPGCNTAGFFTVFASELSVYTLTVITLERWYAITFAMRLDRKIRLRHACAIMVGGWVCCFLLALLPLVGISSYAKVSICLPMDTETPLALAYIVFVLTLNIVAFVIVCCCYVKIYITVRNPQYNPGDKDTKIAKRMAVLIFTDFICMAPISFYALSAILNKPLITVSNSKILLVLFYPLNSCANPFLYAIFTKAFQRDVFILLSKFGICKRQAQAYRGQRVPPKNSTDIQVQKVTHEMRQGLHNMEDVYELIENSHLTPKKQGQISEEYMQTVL
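HEK 293 cells stably expressing TSHR and a cAMP-gated CNG channel; parental CNG-only cells as counterscreen. Cells preloaded 60 min with membrane potential dye plus 100 uM RO 20-1724, then compound 30 min; fluorescence read at 590 nm.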
HEK293 cAMP cs: counter-screen for TSHR agonists: cAMP increase in parental HEK293; 2.5% of 73,000 active; Potency, µM (top dose mostly 57.1 µM), inactives show top-dose activation, usual class: activators; parental HEK293 CNG cAMP sensor, membrane potential fluorescence; also: % of control where 0% means no effect; nearly all actives have a fitted effect of over 55% in size
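Counterscreen for endogenous-receptor signalling: CNG-channel HEK 293 cells report cAMP rise by membrane depolarization. After 60 min dye equilibration with 100 uM RO 20-1724, compounds incubated 30 min before bottom-read fluorescence at 590 nm.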
* hit, by the source's call; i = inactive; ? = inconclusive; nt = no result shown; ! = not active in a repeat; [ ] = dose if it differs, or a comment. Unless noted, calls follow the shape of the dose curve; as a rule, active = well fitted curve in the direction sought with a large enough effect; inconclusive = small, poorly fitted or top-dose-only effect, or another doubt; inactive = no such curve, though single readings can be large; an effect the other way counts as inactive or inconclusive. Potency is read from the fitted curve at half-maximal effect.

SMILES	USP2a inhib	Ub-GFP proteasome	GBA activity	Bst PK mod	TSHR ag	HEK293 cAMP cs
COc1ccccc1N1CCN(CCCNc2cc(=O)n(C)c(=O)n2C)CC1	3%	0%	nt	nt	?	13µM*!
O=C(c1cc(-c2ccc3c(c2)OCO3)on1)N1CCN(c2ccccc2)CC1	-9%	-13%	nt	nt	?	?
COc1ccccc1NC(=O)c1cc(Cl)ccc1NC(=O)c1ccco1	9%	1%	>77	>57	?	25µM*
COc1ccc2oc(-c3ccccc3)c(C(N)=O)c2c1	15%	4%	nt	nt	?	?
COc1ccccc1N=c1oc2cc(O)ccc2cc1C(=O)NCC1CCCO1 (centres undefined)	16%	0%	>77	2.6*	?	1.6µM*
CCCCNc1nc(C)nc2c1nc(-c1ccccc1)n2CC(C)(C)CN(C)C	nt	3%	nt	nt	?	32µM*
O=C(O)c1ccccc1C(=O)N1CCN(c2cccc(Cl)c2)CC1	3%	-4%	>77	>11	3%	7%
COc1ccc(-c2nnc3sc(C(C)N4C(=O)c5ccccc5C4=O)nn23)cc1 (centres undefined)	nt	2%	nt	nt	28%	8%
CC(=O)OC[C@@H]1O[C@H](C/C=N\O[C@@H](C)c2cn([C@H](CO)Cc3ccccc3)nn2)C=C[C@@H]1OC(C)=O	nt	nt	nt	nt	-2%[11.4 µM]	1%[11.4 µM]
Cc1c(N2CCCC2)cc2c(c1NC(=O)c1ccccc1Cl)C(C)(C)CC2(C)C	nt	-8%[9.17 µM]	nt	nt	8%[11.4 µM]	24%[11.4 µM]
COc1ccccc1C(CCN(Cc1cccs1)C(C)=O)c1ccco1 (centres undefined)	19%	-1%	>77	>57	?	16µM*
CCCCC(=O)NC1(C(F)(F)F)C(=O)N(Cc2ccco2)C(C)=C1C(=O)OC (centres undefined)	10%	0%	>77	>57	16µM*	3%
Cc1ccccc1-c1cc(Nc2ccccc2)ncn1	17%	-1%	nt	nt	?	?
COc1ccc(-c2noc(CCC(=O)NCCN(C)Cc3ccccc3)n2)cc1	11%	1%	nt	>57	?	?
COc1ccccc1Nc1nc(C)cc(=O)[nH]1	3%	-4%	?	>57	5%	0%
COc1cccc(Cn2c(=O)c(-c3cccs3)nc3cnc(N4CCN(C)CC4)nc32)c1	146%	25%	nt	nt	2%	-10%
O=C(CCCC(=O)N1CCCc2ccccc21)N1CCCc2ccccc21	11%	-9%	nt	nt	28%	24%
O=S(=O)(c1ccccc1)N1CCC2(CCN(c3ccc(-c4ccccc4)cc3)CC2)CC1	128%	8%	nt	nt	nt	10%
CCCCn1c(SCc2nnc(-c3ccccc3)o2)nc2c1c(=O)n(C)c(=O)n2C	9%	-4%	>77	>57	?	25µM*
CCC(C)(C(=O)NC1CCCC1)N(Cc1cccs1)C(C)=O (centres undefined)	3%	-12%	>77	>57	9%	16%
COc1ccc(NC(=O)c2ccccc2NC(=O)c2ccco2)c(OC)c1	9%[7.66 µM]	-9%[9.17 µM]	nt	nt	17%[11.4 µM]	9%[11.4 µM]
Cc1ccc(-c2nnc(SCC(=O)N3CC(C)CC(C)C3)o2)cc1C (centres undefined)	nt	12%	nt	nt	?	16µM*
CCOC(=O)c1ccc2ncc(C(=O)OCC)c(NCc3ccco3)c2c1	15%	0%	>77	>57	?	25µM*
COC(=O)[C@@]1(Cc2ccccc2)C=C[C@@H](C)N1C(=O)c1ccccc1	nt	nt	nt	nt	?	32µM*
O=c1c(-c2cccc(F)c2)nc2cncnc2n1-c1ccccc1	56%	-8%	nt	nt	?	?
SMILES	USP2a inhib	Ub-GFP proteasome	GBA activity	Bst PK mod	TSHR ag	HEK293 cAMP cs
COc1ccc(C(C)=O)cc1CSc1nnc(C)s1	-8%	6%	nt	nt	12%	10%
N#CC1(O)CCCCC1	nt	nt	nt	nt	4%	19%
CCOC(=O)c1cnc(-n2nc(C)cc2C)nc1N(C)C	-6%	-2%	>77	11*	6%	7%
Cc1ccc2c(c1)c1c3n2CCN[C@H]3CCC1	6%[17.1 µM]	0%	nt	nt	1%	1%
COc1cc2cc(C(c3nnnn3C3CCCC3)N(C)C3CCCCC3)c(=O)[nH]c2cc1OC (centres undefined)	18%	1%	>77	>57	?	?
CC(C#N)Sc1ncnc2sc3c(c12)CCC3 (centres undefined)	-1%	-2%	>77	nt	?	25µM*
Cc1cc(C(C)(C)C)cc(CNC2CCCCC2)c1O	nt	-6%[9.17 µM]	nt	nt	3%[11.4 µM]	15%[11.4 µM]
O=C(NC1=NCCS1)c1ccc(-c2ccc(Cl)cc2)o1	17%	9%	?	5.4*	-2%[11.4 µM]	3%
COc1ccccc1CNc1cc(-c2ccccc2Cl)ncn1	5%	-9%	nt	nt	?	16µM*
COc1cc2cc3c4c(cc(OC)c(OC)c4c2cc1OC)CCN3C	nt	6%	nt	nt	?	-63%
NC(=O)c1ccc(-c2ccc(Br)cc2)o1	3%	-7%	>77	5.1*	5%	-2%
O=C(Cc1cccs1)N(Cc1ccco1)C1(C(=O)NC2CCCC2)CCCCC1	6%	-8%	>77	>57	?	0.13µM*
CC(=O)NC(Cc1ccc(F)cc1)C(=O)NC1CCN(c2nnnn2-c2ccccc2)CC1 (centres undefined)	2%	6%	5.8*	>57	-4%	-2%
COc1ncc2nc(CCc3ccccc3)c(=O)n(Cc3cccs3)c2n1	-2%	12%	nt	nt	?	10µM*
C[C@@H]1C=C[C@](Cc2ccccc2)(C(=O)NCCCNc2ncc(C(F)(F)F)cc2Cl)N1C(=O)c1ccccc1	nt	nt	nt	nt	?	25µM*
Cc1cc(C)n(-c2nc(Nc3ccccc3)nc(-n3nc(C)cc3C)n2)n1	13µM*	0%	>77	>57	19%	16%
CCCn1c(SCC(=O)Nc2ccc3c(c2)OCCO3)nnc1-c1ccco1	13%	1%	>77	>57	0%	7%
O=C(O)CCc1ccc(-c2ccccc2)[nH]1	nt	-4%[9.17 µM]	nt	nt	2%[11.4 µM]	11%[11.4 µM]
COc1ccccc1-c1cc(C(=O)NCc2ccc(F)cc2)no1	-5%	23%	9.9*	>57	-3%[11.4 µM]	8%
Nc1nc2c(c(=O)[nH]1)CN(CCCN1CCOCC1)CN2	nt	4%[9.17 µM]	nt	nt	-1%[11.4 µM]	3%[11.4 µM]

Bioassay records (PubChem BioAssay)
